Reference: the supplement of paper PMC11732987, “Enantioselective OTUD7B fragment discovery through chemoproteomics screening and high-throughput optimisation” (Communications Chemistry, 2025)
A number with no mark means an inactive call.

What was measured:
Assay in all cases: log2 ratio of Biotin-Ahx-Ub-VS probe labelling (fragment/DMSO); higher = less target engagement (more negative = stronger competition), active = hit call of the paper (q ≤ 0.05, log2 ratio ≤ -1)
Conditions in all cases: compound concentration: 200 uM; treatment time: 3 h
USP42 = biological target: T1, USP42 (UniProt Q9H9J4)
T1 sequence (whole entry): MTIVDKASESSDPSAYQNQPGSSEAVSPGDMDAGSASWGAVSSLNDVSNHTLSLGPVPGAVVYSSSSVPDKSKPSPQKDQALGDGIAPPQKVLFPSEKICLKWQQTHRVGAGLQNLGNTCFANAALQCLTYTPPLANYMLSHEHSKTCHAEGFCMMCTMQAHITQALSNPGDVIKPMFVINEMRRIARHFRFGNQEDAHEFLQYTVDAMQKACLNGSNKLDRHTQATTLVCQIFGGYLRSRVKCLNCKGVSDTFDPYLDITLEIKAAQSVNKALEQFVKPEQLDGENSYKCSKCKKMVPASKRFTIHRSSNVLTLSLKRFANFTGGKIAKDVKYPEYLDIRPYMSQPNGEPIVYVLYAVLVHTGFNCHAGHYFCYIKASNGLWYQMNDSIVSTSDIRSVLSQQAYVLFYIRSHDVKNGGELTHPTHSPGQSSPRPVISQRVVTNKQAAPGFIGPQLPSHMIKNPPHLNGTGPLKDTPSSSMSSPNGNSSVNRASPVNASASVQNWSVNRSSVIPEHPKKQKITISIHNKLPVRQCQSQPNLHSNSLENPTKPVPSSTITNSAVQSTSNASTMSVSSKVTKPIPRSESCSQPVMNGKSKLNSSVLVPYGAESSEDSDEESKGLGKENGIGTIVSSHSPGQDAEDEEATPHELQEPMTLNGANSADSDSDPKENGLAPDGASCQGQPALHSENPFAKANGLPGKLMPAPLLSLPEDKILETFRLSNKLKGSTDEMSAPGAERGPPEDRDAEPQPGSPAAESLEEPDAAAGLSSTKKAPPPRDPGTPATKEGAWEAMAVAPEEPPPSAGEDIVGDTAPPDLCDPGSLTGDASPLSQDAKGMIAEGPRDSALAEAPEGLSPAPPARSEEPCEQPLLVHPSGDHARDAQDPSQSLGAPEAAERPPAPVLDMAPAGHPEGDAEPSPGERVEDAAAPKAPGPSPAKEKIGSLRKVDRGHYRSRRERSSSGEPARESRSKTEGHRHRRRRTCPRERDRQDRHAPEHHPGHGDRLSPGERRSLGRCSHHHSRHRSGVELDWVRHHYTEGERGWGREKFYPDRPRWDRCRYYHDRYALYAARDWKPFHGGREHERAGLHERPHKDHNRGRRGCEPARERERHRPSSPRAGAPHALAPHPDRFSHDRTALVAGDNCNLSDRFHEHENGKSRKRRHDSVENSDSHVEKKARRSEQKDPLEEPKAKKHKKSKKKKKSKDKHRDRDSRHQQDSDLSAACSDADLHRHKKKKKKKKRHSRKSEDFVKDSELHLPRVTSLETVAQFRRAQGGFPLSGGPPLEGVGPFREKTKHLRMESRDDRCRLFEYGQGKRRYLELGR
Method in brief: (§1)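 Labelled DUBs were enriched with NeutrAvidin, digested with LysC and trypsin, and run by diaPASEF LC-MS/MS. The labelling used Biotin-Ahx-Ub-VS at 0.5 µM final for 1 h on HEK293T lysate (495 µg per sample) previously treated in triplicate with fragment at 200 µM or vehicle for 3 h. Values are average log2 fragment/vehicle ratios by unpaired t-test on global-median-normalised Spectronaut quantities of proteins with ≥2 unique peptides.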

USP46 = USP46 (UniProt P62068)
Method in brief: as §1

USP47 = biological target: T2, USP47 (UniProt Q96K76)
T2 sequence (whole entry): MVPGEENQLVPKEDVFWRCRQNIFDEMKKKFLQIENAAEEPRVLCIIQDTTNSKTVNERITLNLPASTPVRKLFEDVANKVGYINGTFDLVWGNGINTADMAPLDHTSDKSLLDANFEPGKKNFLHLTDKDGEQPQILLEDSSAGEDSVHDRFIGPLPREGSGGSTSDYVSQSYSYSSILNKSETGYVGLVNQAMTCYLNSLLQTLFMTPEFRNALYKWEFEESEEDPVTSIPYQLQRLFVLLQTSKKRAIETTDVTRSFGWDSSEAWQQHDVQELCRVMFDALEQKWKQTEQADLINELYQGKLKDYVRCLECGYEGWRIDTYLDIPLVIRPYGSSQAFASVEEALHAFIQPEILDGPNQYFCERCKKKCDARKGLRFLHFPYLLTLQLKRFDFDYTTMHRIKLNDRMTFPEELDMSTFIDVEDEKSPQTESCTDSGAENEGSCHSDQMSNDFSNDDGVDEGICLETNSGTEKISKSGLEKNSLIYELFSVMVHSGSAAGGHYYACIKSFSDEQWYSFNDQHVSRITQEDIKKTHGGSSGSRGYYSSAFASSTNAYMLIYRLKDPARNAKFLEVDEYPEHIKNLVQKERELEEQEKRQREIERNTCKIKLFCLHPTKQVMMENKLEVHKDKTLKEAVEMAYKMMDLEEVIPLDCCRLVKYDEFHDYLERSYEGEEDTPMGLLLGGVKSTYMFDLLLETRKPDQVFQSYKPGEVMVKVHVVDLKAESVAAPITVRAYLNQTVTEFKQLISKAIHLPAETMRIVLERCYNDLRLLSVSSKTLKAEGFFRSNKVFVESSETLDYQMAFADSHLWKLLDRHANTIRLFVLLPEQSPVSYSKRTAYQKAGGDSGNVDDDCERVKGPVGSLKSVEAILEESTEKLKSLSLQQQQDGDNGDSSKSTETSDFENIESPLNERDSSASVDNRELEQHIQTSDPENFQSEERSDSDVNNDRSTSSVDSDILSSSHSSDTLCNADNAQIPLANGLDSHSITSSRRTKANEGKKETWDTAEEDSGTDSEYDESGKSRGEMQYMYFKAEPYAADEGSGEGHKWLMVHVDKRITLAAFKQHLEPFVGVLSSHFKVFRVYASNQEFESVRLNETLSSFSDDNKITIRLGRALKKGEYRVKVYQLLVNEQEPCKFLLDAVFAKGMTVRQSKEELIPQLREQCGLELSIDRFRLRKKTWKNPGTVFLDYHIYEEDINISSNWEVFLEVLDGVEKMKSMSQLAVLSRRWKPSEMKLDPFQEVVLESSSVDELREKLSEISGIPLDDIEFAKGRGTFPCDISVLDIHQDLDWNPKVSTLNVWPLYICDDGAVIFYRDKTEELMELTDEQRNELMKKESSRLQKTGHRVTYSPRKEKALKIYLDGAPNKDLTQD
Method in brief: as §1

USP48 = biological target: T3, USP48 (UniProt Q86UV5)
T3 sequence (whole entry): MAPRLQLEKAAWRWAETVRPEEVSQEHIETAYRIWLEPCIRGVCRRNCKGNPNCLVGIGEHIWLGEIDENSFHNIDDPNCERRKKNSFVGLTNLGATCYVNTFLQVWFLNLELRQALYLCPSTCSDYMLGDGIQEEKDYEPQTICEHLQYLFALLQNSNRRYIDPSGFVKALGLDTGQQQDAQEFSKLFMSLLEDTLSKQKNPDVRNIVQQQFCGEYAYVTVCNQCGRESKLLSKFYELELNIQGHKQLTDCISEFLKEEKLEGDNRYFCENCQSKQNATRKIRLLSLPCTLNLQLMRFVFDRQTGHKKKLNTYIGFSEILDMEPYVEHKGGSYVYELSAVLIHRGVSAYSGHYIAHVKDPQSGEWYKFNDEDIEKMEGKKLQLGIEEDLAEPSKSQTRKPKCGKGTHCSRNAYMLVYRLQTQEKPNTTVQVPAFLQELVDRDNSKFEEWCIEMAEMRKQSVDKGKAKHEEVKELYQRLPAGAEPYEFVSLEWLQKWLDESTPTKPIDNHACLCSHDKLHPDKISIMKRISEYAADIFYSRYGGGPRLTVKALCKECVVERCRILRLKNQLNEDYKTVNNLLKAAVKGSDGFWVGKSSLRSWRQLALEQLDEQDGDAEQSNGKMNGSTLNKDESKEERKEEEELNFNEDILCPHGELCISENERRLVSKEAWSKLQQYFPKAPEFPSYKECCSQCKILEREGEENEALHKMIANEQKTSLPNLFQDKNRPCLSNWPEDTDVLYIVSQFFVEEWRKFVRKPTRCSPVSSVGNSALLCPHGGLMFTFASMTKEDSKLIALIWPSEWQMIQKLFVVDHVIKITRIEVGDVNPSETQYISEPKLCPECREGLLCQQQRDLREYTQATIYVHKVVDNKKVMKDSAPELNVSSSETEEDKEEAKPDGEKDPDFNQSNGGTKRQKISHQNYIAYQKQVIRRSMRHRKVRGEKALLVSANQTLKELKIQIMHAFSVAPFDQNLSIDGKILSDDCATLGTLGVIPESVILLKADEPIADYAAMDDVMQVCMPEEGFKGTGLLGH
Method in brief: as §1

USP5 = biological target: T4, USP5 (UniProt P45974)
T4 sequence (whole entry): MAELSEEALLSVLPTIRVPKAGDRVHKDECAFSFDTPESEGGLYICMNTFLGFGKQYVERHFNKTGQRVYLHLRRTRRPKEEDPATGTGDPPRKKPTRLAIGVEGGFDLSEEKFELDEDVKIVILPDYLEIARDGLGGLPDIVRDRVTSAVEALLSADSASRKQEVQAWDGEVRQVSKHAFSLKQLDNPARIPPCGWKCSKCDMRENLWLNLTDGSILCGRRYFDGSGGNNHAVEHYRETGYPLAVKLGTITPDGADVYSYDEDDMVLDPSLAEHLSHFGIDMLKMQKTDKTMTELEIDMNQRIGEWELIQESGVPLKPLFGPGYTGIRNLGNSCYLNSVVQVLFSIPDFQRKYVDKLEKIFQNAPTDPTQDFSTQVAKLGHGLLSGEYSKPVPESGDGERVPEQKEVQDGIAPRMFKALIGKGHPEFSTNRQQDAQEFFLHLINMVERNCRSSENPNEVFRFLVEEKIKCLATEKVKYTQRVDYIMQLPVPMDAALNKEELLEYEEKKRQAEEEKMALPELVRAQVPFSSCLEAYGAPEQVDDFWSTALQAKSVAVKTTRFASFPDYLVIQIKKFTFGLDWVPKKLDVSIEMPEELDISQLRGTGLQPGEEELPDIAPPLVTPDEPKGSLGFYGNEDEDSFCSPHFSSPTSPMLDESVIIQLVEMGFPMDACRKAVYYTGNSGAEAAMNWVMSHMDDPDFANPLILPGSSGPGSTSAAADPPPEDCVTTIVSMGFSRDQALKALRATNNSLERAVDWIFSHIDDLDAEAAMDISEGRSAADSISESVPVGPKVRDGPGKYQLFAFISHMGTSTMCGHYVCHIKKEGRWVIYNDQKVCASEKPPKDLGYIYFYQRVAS
Method in brief: as §1

USP54 = USP54 (UniProt Q70EL1)
Method in brief: as §1

USP7 = USP7 (UniProt Q93009)
Method in brief: as §1

USP8 = biological target: T5, USP8 (UniProt P40818)
T5 sequence (whole entry): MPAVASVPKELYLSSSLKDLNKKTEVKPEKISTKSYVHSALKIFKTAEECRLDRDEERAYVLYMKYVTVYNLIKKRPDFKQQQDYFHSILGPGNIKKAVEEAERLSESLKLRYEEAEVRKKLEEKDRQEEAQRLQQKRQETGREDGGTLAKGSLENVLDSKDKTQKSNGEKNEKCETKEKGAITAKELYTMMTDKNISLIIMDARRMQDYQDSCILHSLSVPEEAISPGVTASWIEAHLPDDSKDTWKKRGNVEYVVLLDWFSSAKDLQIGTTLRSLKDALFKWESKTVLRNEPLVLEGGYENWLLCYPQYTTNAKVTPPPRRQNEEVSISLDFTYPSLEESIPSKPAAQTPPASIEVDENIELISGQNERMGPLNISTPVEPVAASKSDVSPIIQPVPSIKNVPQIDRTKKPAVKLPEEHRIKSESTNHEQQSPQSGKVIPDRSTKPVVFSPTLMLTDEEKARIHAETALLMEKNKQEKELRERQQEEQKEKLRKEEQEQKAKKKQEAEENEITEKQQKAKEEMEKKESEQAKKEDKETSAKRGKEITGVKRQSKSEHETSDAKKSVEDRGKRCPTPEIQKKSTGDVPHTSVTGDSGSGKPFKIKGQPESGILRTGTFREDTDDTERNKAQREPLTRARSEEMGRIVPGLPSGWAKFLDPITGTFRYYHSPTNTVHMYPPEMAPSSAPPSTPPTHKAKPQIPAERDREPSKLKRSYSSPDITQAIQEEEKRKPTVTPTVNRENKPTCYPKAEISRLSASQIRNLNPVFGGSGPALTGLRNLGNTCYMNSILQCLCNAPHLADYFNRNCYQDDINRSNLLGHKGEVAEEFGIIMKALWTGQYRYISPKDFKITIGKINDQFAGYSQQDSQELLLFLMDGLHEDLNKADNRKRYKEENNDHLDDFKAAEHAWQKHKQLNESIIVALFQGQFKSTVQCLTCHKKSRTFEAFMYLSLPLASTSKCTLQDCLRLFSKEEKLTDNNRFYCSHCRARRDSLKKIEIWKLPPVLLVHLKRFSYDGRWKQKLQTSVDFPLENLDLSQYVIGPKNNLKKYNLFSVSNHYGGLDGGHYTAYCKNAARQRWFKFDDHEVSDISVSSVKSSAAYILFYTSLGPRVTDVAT
Method in brief: as §1

USP9X = USP9X (UniProt Q93008)
Method in brief: as §1

UniProt O00487 = biological target: UniProt O00487
Method in brief: as §1

Chain of USP54 (Q70EL1 whole entry): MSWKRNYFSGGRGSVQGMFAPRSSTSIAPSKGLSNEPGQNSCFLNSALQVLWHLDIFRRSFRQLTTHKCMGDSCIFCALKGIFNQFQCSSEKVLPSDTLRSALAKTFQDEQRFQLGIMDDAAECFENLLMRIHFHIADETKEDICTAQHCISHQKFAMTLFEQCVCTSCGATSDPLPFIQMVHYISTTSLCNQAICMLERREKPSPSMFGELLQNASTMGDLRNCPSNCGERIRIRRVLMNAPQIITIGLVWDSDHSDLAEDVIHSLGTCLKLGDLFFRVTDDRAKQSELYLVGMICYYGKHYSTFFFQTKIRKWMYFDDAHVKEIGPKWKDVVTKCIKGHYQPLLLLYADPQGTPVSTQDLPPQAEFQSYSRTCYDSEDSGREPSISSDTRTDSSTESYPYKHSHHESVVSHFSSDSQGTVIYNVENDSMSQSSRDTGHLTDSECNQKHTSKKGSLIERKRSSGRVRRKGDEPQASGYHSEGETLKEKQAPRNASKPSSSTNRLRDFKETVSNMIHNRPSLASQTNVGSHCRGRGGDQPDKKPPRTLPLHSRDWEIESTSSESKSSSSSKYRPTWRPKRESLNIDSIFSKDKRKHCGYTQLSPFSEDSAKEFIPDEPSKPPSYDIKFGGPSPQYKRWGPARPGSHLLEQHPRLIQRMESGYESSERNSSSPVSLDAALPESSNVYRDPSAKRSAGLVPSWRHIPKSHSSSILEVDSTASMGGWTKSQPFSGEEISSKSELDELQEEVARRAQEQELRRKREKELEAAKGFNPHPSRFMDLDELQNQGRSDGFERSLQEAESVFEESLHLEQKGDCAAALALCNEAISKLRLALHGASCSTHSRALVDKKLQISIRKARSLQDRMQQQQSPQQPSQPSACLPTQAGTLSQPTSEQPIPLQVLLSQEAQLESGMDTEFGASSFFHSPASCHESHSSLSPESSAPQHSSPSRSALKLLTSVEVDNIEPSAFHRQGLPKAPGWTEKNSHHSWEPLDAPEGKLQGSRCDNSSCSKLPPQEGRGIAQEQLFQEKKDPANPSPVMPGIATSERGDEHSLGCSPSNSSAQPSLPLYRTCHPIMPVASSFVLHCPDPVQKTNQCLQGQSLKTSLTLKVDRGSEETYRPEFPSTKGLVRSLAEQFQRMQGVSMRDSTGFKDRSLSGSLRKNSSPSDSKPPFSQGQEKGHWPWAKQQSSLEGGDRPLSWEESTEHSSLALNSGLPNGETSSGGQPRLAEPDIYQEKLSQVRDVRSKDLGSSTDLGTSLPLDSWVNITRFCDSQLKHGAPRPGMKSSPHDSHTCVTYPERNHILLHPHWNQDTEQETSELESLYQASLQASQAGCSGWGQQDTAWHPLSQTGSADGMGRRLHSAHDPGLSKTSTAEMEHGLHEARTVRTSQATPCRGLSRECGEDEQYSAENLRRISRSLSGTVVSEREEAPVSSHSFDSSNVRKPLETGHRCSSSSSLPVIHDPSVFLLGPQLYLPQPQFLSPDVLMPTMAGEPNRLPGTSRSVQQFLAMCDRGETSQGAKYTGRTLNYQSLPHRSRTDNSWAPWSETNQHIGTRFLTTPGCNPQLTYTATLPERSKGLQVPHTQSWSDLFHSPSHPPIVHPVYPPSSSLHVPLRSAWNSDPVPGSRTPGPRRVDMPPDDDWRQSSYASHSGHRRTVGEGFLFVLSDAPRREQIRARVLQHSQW
Chain of UniProt O00487 (O00487 whole entry): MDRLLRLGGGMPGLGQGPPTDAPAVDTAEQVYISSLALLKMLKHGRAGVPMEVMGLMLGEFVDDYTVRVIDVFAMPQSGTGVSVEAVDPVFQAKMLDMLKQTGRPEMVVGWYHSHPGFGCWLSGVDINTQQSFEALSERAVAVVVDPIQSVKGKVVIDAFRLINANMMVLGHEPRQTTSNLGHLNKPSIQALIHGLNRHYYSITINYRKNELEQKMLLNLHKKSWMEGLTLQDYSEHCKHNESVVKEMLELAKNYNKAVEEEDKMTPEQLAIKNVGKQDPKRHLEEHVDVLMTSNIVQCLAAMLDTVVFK
Chain of USP9X (Q93008 whole entry): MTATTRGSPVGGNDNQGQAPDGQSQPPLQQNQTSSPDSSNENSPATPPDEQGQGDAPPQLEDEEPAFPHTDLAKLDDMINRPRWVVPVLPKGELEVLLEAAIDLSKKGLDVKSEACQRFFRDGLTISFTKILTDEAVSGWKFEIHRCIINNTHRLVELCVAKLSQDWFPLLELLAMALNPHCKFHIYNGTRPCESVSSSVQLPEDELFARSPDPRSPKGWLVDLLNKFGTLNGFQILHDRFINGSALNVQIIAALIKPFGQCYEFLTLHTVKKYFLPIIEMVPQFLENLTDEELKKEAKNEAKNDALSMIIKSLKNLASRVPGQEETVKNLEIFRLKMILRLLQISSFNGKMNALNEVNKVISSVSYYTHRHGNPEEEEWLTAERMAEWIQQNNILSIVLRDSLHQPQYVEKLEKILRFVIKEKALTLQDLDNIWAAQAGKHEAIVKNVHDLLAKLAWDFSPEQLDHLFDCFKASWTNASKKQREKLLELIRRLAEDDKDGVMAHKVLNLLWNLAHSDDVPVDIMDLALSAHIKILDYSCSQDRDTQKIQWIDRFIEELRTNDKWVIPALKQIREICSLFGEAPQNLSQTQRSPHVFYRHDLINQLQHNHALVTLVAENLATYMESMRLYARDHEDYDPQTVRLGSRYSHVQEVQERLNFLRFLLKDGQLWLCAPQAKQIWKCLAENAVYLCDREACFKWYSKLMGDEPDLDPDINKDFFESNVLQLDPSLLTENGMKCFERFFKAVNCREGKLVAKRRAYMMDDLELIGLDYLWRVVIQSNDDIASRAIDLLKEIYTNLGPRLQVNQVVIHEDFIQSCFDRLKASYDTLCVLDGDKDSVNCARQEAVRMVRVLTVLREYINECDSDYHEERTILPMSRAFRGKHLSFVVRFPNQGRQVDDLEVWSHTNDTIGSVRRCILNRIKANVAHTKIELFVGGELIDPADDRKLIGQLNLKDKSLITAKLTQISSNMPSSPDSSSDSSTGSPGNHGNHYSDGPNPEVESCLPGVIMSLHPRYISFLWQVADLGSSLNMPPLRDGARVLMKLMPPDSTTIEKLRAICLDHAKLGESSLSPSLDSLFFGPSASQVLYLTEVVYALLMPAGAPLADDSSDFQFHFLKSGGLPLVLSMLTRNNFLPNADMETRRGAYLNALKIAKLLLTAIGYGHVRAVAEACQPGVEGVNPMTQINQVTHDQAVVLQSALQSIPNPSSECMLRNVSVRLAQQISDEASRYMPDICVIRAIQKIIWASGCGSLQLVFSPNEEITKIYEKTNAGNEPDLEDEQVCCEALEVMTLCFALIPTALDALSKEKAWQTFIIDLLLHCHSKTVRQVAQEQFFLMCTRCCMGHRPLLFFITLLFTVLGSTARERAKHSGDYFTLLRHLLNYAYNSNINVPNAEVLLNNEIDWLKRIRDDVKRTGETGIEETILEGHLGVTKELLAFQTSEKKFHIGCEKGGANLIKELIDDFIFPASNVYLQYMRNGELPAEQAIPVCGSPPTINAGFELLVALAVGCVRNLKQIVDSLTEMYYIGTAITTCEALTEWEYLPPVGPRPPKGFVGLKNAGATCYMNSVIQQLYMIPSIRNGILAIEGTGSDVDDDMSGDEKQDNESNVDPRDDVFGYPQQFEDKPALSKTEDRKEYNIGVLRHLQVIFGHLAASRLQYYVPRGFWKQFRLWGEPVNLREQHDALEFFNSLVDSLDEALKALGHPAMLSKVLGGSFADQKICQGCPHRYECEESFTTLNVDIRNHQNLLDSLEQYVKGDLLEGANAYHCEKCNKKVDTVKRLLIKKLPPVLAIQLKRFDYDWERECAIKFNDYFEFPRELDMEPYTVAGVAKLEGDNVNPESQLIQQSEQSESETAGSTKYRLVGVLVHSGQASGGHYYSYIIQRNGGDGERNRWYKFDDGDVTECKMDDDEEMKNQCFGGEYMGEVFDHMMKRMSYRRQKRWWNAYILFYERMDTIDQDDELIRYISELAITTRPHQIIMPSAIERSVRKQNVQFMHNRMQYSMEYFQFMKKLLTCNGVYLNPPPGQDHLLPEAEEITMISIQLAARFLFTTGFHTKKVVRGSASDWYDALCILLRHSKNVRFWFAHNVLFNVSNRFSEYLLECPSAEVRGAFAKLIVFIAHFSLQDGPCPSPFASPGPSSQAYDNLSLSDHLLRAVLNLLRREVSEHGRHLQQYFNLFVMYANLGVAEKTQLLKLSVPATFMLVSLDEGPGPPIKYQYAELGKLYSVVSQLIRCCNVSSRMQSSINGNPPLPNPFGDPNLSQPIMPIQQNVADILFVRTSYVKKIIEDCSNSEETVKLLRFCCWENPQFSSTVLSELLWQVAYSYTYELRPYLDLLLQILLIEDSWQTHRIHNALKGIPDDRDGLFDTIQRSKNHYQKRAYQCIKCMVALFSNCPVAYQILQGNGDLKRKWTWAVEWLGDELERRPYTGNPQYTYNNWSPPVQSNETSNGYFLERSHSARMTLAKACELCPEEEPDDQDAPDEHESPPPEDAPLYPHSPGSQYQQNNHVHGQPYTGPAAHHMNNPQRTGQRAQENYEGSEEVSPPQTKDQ
Chain of USP46 (P62068 whole entry): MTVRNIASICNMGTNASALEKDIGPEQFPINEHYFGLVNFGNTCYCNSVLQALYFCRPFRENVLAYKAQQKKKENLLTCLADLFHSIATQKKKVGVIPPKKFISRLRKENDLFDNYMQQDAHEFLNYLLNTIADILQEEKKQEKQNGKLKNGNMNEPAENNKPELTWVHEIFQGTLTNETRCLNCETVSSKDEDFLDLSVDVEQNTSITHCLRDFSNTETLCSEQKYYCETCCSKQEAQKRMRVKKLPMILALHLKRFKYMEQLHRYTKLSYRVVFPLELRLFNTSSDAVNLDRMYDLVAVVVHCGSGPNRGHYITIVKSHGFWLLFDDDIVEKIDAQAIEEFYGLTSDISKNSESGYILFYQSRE

Structure (SMILES) | log2 ratio of Biotin-Ahx-Ub-VS probe labelling (USP42) | log2 ratio of Biotin-Ahx-Ub-VS probe labelling (USP46) | log2 ratio of Biotin-Ahx-Ub-VS probe labelling (USP47) | log2 ratio of Biotin-Ahx-Ub-VS probe labelling (USP48) | log2 ratio of Biotin-Ahx-Ub-VS probe labelling (USP5) | log2 ratio of Biotin-Ahx-Ub-VS probe labelling (USP54) | log2 ratio of Biotin-Ahx-Ub-VS probe labelling (USP7) | log2 ratio of Biotin-Ahx-Ub-VS probe labelling (USP8) | log2 ratio of Biotin-Ahx-Ub-VS probe labelling (USP9X) | log2 ratio of Biotin-Ahx-Ub-VS probe labelling (UniProt O00487)
Cl.O=C(CCl)NCc1cc2c(nc1O)CCCC2 | -0.448 | 0.127 | -1.45 (active) | -0.169 | 0.0226 | 0.773 | -0.155 | -0.3 | -0.309 | -0.0291
O=C(CCl)N1CCCC1c1ccsc1 (stereo not given) | -0.371 | -0.105 | -0.389 | -0.959 | 0.45 | 0.559 | -0.795 | -0.441 | -0.231 | -0.138
Cc1ccccc1CN(C)C(=O)CCl | -0.263 | -0.653 | -1 | -0.83 | -0.152 | 1.1 | -1.57 (active) | -0.825 | -0.836 | -0.14
O=C(CCl)NC(Cn1ccccc1=O)c1ccccc1 (stereo not given) | -0.346 | 0.258 | -0.4 | 0.0761 | 0.132 | 0.317 | -0.205 | -0.0535 | -0.00544 | 0.0216
